NIH3T3 tox = NIH 3T3 cell cytotoxicity | Potency, µM (titrated, usually from 96.7 µM), for inactives: at the top dose activity change, negative = cytotoxicity, most hits filed as inhibitors | NIH 3T3 viability, CellTiter-Glo ATP luminescence, 48-72 h | 94,000 compounds, 4.3% hits; also: potency is read from the fitted curve at half-maximal effect; % is scaled to controls: 0 for no effect and ±100 for the full control effect; nearly all actives have a fitted effect of over 55% in size
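ATP-dependent luminescence (CellTiter-Glo) served as the viability signal for NIH 3T3 cells treated with compound for 48 or 72 hr at 37 °C.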
SNCA expr inh = reduces expression of the alpha-synuclein gene. 140,000 compounds, 0.17% hits. HEK-293 SNCA-luciferase knock-in, luminescence, 24 h. AID 1671194. Potency, µM (top dose mostly 57.2 µM), for inactives: at the highest dose activity change, negative = inhibition, actives largely listed as inhibitors;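 also: potency is read from the fitted curve at half-maximal effect; plate controls were DMSO cells for no effect and cell-free wells for full effect; nearly all actives have a fitted effect of over 45% in size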
HEK293 viab = counter-screen for SNCA expression inhibitors: cell viability; HEK-293-SNCA-luc viability, GF-AFC fluorescence, 24 h; 150,000 compounds, 0.12% hits; Potency, µM (titrated, usually from 57.1 µM), inactives show top-dose activity change, negative = cytotoxicity, hits mostly cytotoxic;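 also: potency is read from the fitted curve at half-maximal effect; 0% = DMSO-treated cells and -100% = medium-only wells without cells; nearly all actives have a fitted effect of over 30% in size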
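Cytotoxicity counterscreen: after 24 h compound treatment of genome-edited SNCA-luciferase HEK-293 cells, live-cell protease substrate GF-AFC read by fluorescence after 30 min; activity scaled between DMSO (0%) and medium-only (-100%), curves Hill-fitted.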
HEK293 tox = cytotoxic compounds in HEK 293 cells | 94,000 compounds, 6.6% hits | HEK 293 viability, ATP luminescence (CellTiter-Glo), 48-72 h | Potency, µM (doses to about 115 µM), for inactives: at the top dose activity change, negative = cytotoxicity, hits mostly inhibitors | AID 1345083; also: potency is read from the fitted curve at half-maximal effect; % is scaled to controls: 0 for no effect and ±100 for the full control effect; nearly all actives have a fitted effect of over 60% in size
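HEK 293 cells at 250 cells/well were exposed to compounds by pintool transfer for 48 or 72 hr at 37 degree Celsius, 5% CO2. Viability was read as ATP-coupled luminescence with CellTiter-Glo after 10 min at room temperature.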
IP6K1 inhibitor = IP6K1 kinase inhibition. Q92551. IP6K1 kinase, ADP-Glo luminescence, 2 h; stronger effect = lower value. activity change, % (series mostly up to about 58 µM). 140,000 compounds, 0.81% hits. AID 1645851; in the data active = activity change below about -25%; also: % is scaled to controls: 0 for no effect and ±100 for the full control effect
Target sequence (Q92551 whole entry, looked up): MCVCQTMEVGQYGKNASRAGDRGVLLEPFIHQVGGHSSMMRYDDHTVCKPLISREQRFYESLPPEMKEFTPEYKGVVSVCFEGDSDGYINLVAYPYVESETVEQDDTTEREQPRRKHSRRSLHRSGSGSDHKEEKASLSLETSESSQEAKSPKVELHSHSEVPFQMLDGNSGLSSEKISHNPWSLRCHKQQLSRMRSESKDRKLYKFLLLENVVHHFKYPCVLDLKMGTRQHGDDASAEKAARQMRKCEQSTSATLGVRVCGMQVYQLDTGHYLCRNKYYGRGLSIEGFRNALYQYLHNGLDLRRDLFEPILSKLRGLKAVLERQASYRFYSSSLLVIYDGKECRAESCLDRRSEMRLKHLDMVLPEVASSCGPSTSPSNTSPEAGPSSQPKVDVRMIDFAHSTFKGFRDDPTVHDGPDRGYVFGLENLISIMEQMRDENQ
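ADP-Glo luminescence measures ADP made by human IP6K1 during a 2 h RT reaction with ATP/IP6 (mix at 1.3 mM/130 uM); top library doses 57.5 and 19.1 uM final.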
FLuc inh-1 = Photinus pyralis luciferase inhibition; P08659; purified P. pyralis luciferase, luminescence, biochemical; Potency, µM (highest dose often 115 µM), actives largely listed as inhibitors; 76,000 compounds, 2.5% hits; AID 1347043; also: potency is read from the fitted curve at half-maximal effect; % is scaled to controls: 0 for no effect and ±100 for the full control effect; nearly all actives have a fitted effect of over 65% in size
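Inhibitors were tested against purified firefly luciferase in a biochemical, low-substrate format (both substrates at 10uM) and luminescence measured with a CCD imager.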
FLuc SDR no ATP = binders stabilizing firefly luciferase, without ATP | 1,300 compounds, 7.8% hits | Purified FLuc-C-HiBiT, Nano-Glo HiBiT luminescence, no ATP | shares compounds with FLuc inh-1 | Potency, µM (titrated, usually from 32.7 µM), for inactives: top-dose activation (signal gain), usual class: activators; also: potency is read from the fitted curve at half-maximal effect; nearly all actives have a fitted effect of over 55% in size
FLuc SDR ATP = binders stabilizing firefly luciferase, plus ATP | shares compounds with FLuc inh-1 | Potency, µM (series often up to 32.7 µM), for the others: top-dose activation (gain of signal), usual class: activators | 1,300 compounds, 8.7% hits | purified FLuc-C-HiBiT + ATP, HiBiT complementation luminescence | AID 1963319;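 also: signal reports ligand binding via conformational change of the enzyme rather than luciferase catalysis; potency is read from the fitted curve at half-maximal effect; % of control where 0% means no effect; nearly all actives have a fitted effect of over 55% in size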
FLuc inh-2 = blocks firefly luciferase enzymatic activity; shares compounds with FLuc inh-1; purified FLuc-C-HiBiT enzyme, luciferin luminescence; Potency, µM (doses to about 32.7 µM), inactives show at the highest dose activity change, negative = inhibition, usual class: inhibitors; 1,300 compounds, 42% hits; also: potency is read from the fitted curve at half-maximal effect; % is scaled to controls: 0 for no effect and ±100 for the full control effect; nearly all actives have a fitted effect of over 70% in size
Active calls of the source: *; i = inactive; ? = inconclusive; . = no result given; [ ] = dose if it differs, or a comment. Shown are actives, neighbours in structure and some others; about 7.3% of the full set was active somewhere. Unless noted, calls follow the shape of the dose curve; as a rule, active = well fitted curve in the direction sought with a large enough effect; inconclusive = small, poorly fitted or top-dose-only effect, or another doubt; inactive = no such curve, though single readings can be large; an effect the other way counts as inactive or inconclusive.

SMILES	NIH3T3 tox	SNCA expr inh	HEK293 viab	HEK293 tox	IP6K1 inhibitor	FLuc inh-1	FLuc SDR no ATP	FLuc SDR ATP	FLuc inh-2
Cc1ccc(-n2ncc3c(N4CCC(C)CC4)ncnc32)cc1C	.	69.2%	6.7%	.	4.1	.	22.2%	?	4.95µM*
COc1ccc(C)cc1NC(=O)N1CC(c2nnc(-c3ccncc3)o2)C2(CCOCC2)C1 (centres undefined)	-1.5%	-5.6%	-0.1%	1.8%	6.8	i	.	.	.
Cc1ccc(NC(=O)c2ncoc2-c2ccco2)cc1Cl	.	94.3%	6.2%	.	33.0	.	18.3%	13.7%	?
CCOc1cccc2cc(-c3nc(-c4ccccc4C)no3)c(=O)oc12	.	8.5%	-1.1%	.	36.1	.	?	?	?
COc1ccc(CN2CCOc3nc(-c4cc5ccccc5o4)ncc3C2=O)cc1	-14.1%[138 µM]	-1.1%[87.6 µM]	-9.2%[87.6 µM]	?	-0.8	3.55µM*	16.0%[49.3 µM]	16.4%[49.3 µM]	8.05µM*
CN(Cc1ccco1)C(=O)c1cccc2c1CCN2C(=O)Nc1ccccc1	?	-71.9%	-27.0%	?	-6.4	1.26µM*	?	0.279µM*	0.197µM*
COCCCNc1ncnc2sc3c(c12)CCNC3	?	?	1.1%	?	2.2	i	.	.	.
O=C1[C@@H]2C[C@@H](O)CN2C2(CN(Cc3ccccc3)C2)C(=O)N1Cc1cccc(Cl)c1	?	4.2%[87.6 µM]	3.2%[87.6 µM]	?	17.8	i	.	.	.
COC(=O)N1CCC2(CC1)CC(c1cccc(C(F)(F)F)c1)=NO2	?	.	.	?	23.7	.	.	.	.
Cc1ccc2oc(=O)c(-c3nc(-c4cccs4)no3)cc2c1	.	82.8%	4.7%	.	18.0	.	14.4%	12.9%	-13.6%
COc1cccc(-c2cc(C(=O)NCc3nc(-c4ccccc4)n[nH]3)[nH]n2)c1	?	19.9%	-15.6%	?	-2.3	14.1µM*	18.7%	10.8%	?
CN1CCCN(C(=O)C2CCCCc3nnc(-c4ccccc4)n32)CC1 (centres undefined)	?	47.1%	8.9%	-4.7%	2.5	.	.	.	.
Cc1ccccc1CCNC(=O)c1ccc2c(c1)nc1n2CCCCC1	.	-82.0%	8.2%	.	1.9	.	2.79µM*	?	0.881µM*
CCOC(=O)C1CCCN(C(=O)CC(c2cccc([N+](=O)[O-])c2)c2c[nH]c3c(CC)cccc23)C1 (centres undefined)	?	-23.6%	-14.9%	?	-3.8	i	.	.	.
COc1cc(C(=O)Nc2cc(C)c(O)c(-c3nc4ccccc4s3)c2)cc(OC)c1OC	.	11.3%	13.3%	.	-5.4	.	15.0%	9.7%	-6.9%
CCOc1ccc(-c2cc3c(=O)n(CCNC(=O)c4cccc(N(C)C)c4)ccn3n2)cc1	-24.1%	94.1%	-5.7%	?	-9.5	2.51µM*	28.8%	?	3.94µM*
O=C(Cc1cccc(F)c1)N1CC(Oc2ccc(-c3nc(-c4ccccc4)no3)cc2)C1	-12.9%	12.2%	-3.8%	?	8.8	2µM*	13.5%	15.0%	?
COCCN1CCCN(C(=O)C2CCC2)c2ccccc21	-10.6%	-21.1%	-6.2%	?	-8.3	i	.	.	.
CC1CCN(c2ncnc3c2cnn3-c2ccccc2)CC1	.	.	.	.	.	.	23.2%	?	6.24µM*
COc1ccc(/C=C/c2ccc3c(c2)C(=O)N2CC[C@H](NC(=O)CCC(=O)O)[C@H]2C(=O)N3)cc1	-3.2%	-10.5%	-3.3%	-1.0%	6.5	6.31µM*	?	?	?
Cc1[nH]cnc1CN1CCNc2cc(-c3ccccc3)ncc2C1	?	?	-5.9%[87.6 µM]	?	-3.5	?	.	.	.
Cc1ccc(-c2nnc3ccc(NCCN(C)C)nn23)nc1	?	?	-3.3%[87.6 µM]	0.1%[172 µM]	-15.6	i	.	.	.
Cc1cnc(CCNC(=O)Nc2ccc3c(c2)OCCO3)n1C1CC1	-20.7%	46.6%	-4.5%	-25.1%	0.8	6.31µM*	19.3%	15.7%	?
Cc1ccc(C2c3c(oc4ccccc4c3=O)C(=O)N2c2nnc(C)s2)cc1 (centres undefined)	.	-1.5%	-8.9%	.	17.2	.	.	.	.
Cc1nn(-c2cccc(Br)c2)c(C)c1[C@@H]1C=C[C@@H](NC(=O)CC(C)(C)CC(=O)O)C1	?	5.8%	4.2%	?	9.2	?	13.4%	9.3%	-7.0%
SMILES	NIH3T3 tox	SNCA expr inh	HEK293 viab	HEK293 tox	IP6K1 inhibitor	FLuc inh-1	FLuc SDR no ATP	FLuc SDR ATP	FLuc inh-2
O=C(N1C[C@@H](CO)[C@H](c2nc(C3CC3)no2)C1)C1(c2ccccc2)CC1	-0.8%	14.1%	5.3%	i	-7.9	i	.	.	.
CN1CCC(C(=O)N2Cc3ccccc3CC3(CCN(Cc4ccccn4)CC3)C2)CC1	-14.3%	20.1%	-6.2%	-11.8%	-1.3	.	.	.	.
COc1cccc(C(=O)Nc2ccc(-c3nc4ccc(C)cc4s3)cc2)c1OC	.	31.4%	6.9%	.	-4.8	.	15.3%	10.4%	-3.6%
Cc1ccc(NC(=O)/C=C/c2ccccc2Cl)cc1Cl	.	83.2%	8.1%	.	13.5	.	13.4%	11.1%	?
O=c1[nH]nc2n1CCCCC2	-12.4%	34.3%	-8.3%	-9.7%	-5.3	i	13.3%	10.7%	-3.4%
CNC(=O)[C@H]1C[C@H](Oc2ccccc2)CN1C(=O)c1ccc(OC)c(OC)c1	i	17.1%	10.2%	-2.4%	23.4	i	.	.	.
O=C(c1ccccc1OCC1CCCN(CC2=Cc3ccccc3OC2)C1)N1CCCCC1 (centres undefined)	?	-14.9%	?	?	3.2	i	.	.	.
Cc1ccc2nc(-c3ccc4nc(-c5ccc(NC(=O)c6cccc(Cl)c6)cc5)sc4c3)sc2c1S(=O)(=O)O	.	.	.	.	.	.	2.0%	2.6%	?
COc1ccc(-c2cccc(COc3cnc4c(ccn4CC(=O)O)c3)c2)c(C)c1	?	5.3%[87.6 µM]	8.3%[87.6 µM]	?	-8.9	i	9.1%	8.2%	-5.6%
O=C(Nc1ccc2c(c1)OCCO2)N1CCC2(CC1)CC(N1CCCC1)CCO2 (centres undefined)	i	116.0%	-2.9%	12.0%	-6.2	6.31µM*	28.6%	?	?
Cn1ncc2c(C(=O)NCc3ccc(C(F)(F)F)cc3)cc(-c3ccc(Cl)cc3Cl)nc21	?	-20.7%	?	?	9.3	.	.	.	.
Cc1ccc(-c2cccc(COc3cnc4c(ccn4CC(=O)O)c3)c2)cc1C	.	.	.	.	.	.	9.6%[49.3 µM]	7.2%[49.3 µM]	?
